Results taken from PubChem BioAssay (NCATS).
Inconclusive results are not listed. Values without a mark were called inactive. The source made the active and inactive calls. Calls follow the shape of the dose curve; as a rule, active = well fitted inhibition curve with a large enough effect; inconclusive = small, poorly fitted or top-dose-only effect; inactive = flat fitted curve, though single readings scatter. Where a SMILES comes first, the peptide text is derived from it. [ ]: non-standard residue; d: D form. pGlu = O=C1CC[C@@H](C(=O)O)N1

Test system: MKL-1
Assay: qHTS assay to identify novel small-molecules to repurpose for Merkel cell carcinoma treatment (AID 1296009); also: nearly all actives have a fitted effect of over 60% in size
Settings: MCC and control cell lines, CellTiter-Glo viability, 72 h; series mostly up to 46 µM; activity change, negative = cytotoxicity: at the top concentration
Summary of the method: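 After compound transfer in DMSO, plates were kept 72 hr at 37 degree celsius. Luminescent ATP signal from CellTiter-Glo served as viability measure, normalized against DMSO and no-cell controls.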
% is scaled to controls: 0 for no effect and ±100 for the full control effect; potency is read from the fitted curve at half-maximal effect.

Compound	activity change, negative = cytotoxicity	Potency
Cc1cnc(NS(=O)(=O)c2ccc(N)cc2)nc1	1.85%	
CC1c2ccccc2CN1NC(=O)c1ccc(Cl)c(S(N)(=O)=O)c1 (centres undefined)	-1.09%	
CCC[C@H](N[C@@H](C)C(=O)N1[C@H](C(=O)O)C[C@@H]2CCCC[C@@H]21)C(=O)OCC	-4.56%	
N#CSCC(=O)O	-4.22%	
CC(C)(C)C1CCC(CC2=C(O)c3ccccc3C(=O)C2=O)CC1 (centres undefined)	6.33%	
CCOC(=O)N1CCC(Nc2ccc(Cl)cc2N)CC1		21.1 µM (active)
O=C(NO)c1ccccc1	-5.65% [at 92.7 µM]	
Cc1cccc(N(C)C(=S)Oc2ccc3c(c2)CCC3)c1	13.4%	
Nc1nc2ccccc2n1Cc1ccc(F)cc1	-9.81%	
CC(C)(c1ccc(O)cc1)c1ccc(O)cc1	3.48% [at 92.7 µM]	
CC(=O)[C@H]1CC[C@H]2[C@@H]3C=CC4=CC(=O)CC[C@@]4(C)[C@@H]3CC[C@]12C	-4.71%	
O=C(OCCN1CCOCC1)c1cccnc1Nc1cccc(C(F)(F)F)c1	0.535%	
COC(=O)c1cc(Cl)ccc1NS(=O)(=O)C(F)(F)F	1.51%	
CC1CC(=O)NN=C1c1ccc(NCC(C)(C)NCC(O)COc2cc(Cl)ccc2C#N)cc1 (centres undefined)	-7.64%	
c1ccc(C(O[C@H]2CCCN(CCc3ccc4c(c3)OCO4)C2)c2ccccc2)cc1	-1.89%	
O=C(CS(=O)Cc1ccco1)NC/C=C\COc1cc(CN2CCCCC2)ccn1 (centres undefined)	-0.62%	
CCc1cc2cc(OC)c(OC)cc2c(Cc2ccccc2)n1	4.1%	
CCCC(=O)O[C@]1(C(=O)CC)CC[C@H]2[C@@H]3CCC4=CC(=O)CC[C@]4(C)[C@H]3[C@@H](O)C[C@@]21C	-2.01%	
O=C(CCCl)NCCc1ccccc1	0.318%	
Oc1ccc(CCNCCCCCCNCCc2ccccc2)cc1O		2.11 µM (active)

Compound	activity change, negative = cytotoxicity	Potency
C[N+]1(C)CCC(OC(=O)C(O)(c2ccccc2)C2CCCC2)C1 (centres undefined)	4.65%	
CC(=O)Nc1ccn(C2COC(COC(=O)c3ccccc3)O2)c(=O)n1 (centres undefined)	7.12%	
CCNC(=O)[C@@H]1CCCN1C(=O)[C@H](CCCN=C(N)N)NC(=O)[C@H](CC(C)C)NC(=O)CNC(=O)[C@H](Cc1ccc(O)cc1)NC(=O)[C@H](CO)NC(=O)[C@H](Cc1c[nH]c2ccccc12)NC(=O)[C@H](Cc1cnc[nH]1)NC(=O)[C@@H]1CCC(=O)N1 ([pGlu]HWSYGLRP-NHEt)	-2.89%	
CC(C)Cc1ccc(C(C)C(=O)OCc2ccccn2)cc1 (centres undefined)	-2.45%	
CC(CC1c2ccccc2CCc2ccccc21)CN(C)C (centres undefined)	0.407%	
CC(C)C[C@H](NC(=O)CNC(=O)[C@H](Cc1ccc(O)cc1)NC(=O)[C@H](CO)NC(=O)[C@H](Cc1c[nH]c2ccccc12)NC(=O)[C@H](Cc1cnc[nH]1)NC(=O)[C@@H]1CCC(=O)N1)C(=O)N[C@@H](CCCN=C(N)N)C(=O)N1CCC[C@H]1C(=O)NCC(N)=O (stereo in doubt)	2%	
CCCCCCOC(=O)NC(=N)c1ccc(NCc2nc3cc(C(=O)N(CCC(=O)OCC)c4ccccn4)ccc3n2C)cc1		8.41 µM (active)
Oc1cccc2[nH]ccc12	4.68%	
C[N+](C)(CCOc1ccccc1)Cc1cccs1	1.83%	
COc1cc2nc(Cl)nc(N)c2cc1OC	2%	
CN1CCC(N(Cc2cccs2)c2ccccc2)CC1	-23.2%	
CC[N+](CC)(CC)CCOC(=O)C(C1CCCC1)C1CCCC1		11.9 µM (active)
C/C(=N/NC(=O)c1ccncc1)C(=O)O	-4.59%	
O=C(CCC1CCN(Cc2ccccc2)CC1)c1ccc2c(c1)NCCCC2	-4.2%	
C[N+]1(CC2COC(c3ccccc3)(c3ccccc3)O2)CCCCC1 (centres undefined)	-26.7% [at 16.1 µM]	
CCOC(=O)c1cc(=O)c2c(OCC(COc3cccc4oc(C(=O)OCC)cc(=O)c34)OC(=O)[C@@H](N)CCCCN)cccc2o1	-12%	
C=CCOc1cc(Cl)ccc1C(=O)NCCN(CC)CC	1.46%	
CCOc1ncc(F)c(=O)[nH]1	4.83%	
O=C1OC2(c3ccccc31)c1cc(I)c(O)c(I)c1Oc1c2cc(I)c(O)c1I	-20.5%	
